The source of these data is PubChem BioAssay (NCATS).

Inconclusive results are not listed. A call without a number means that no potency is given here. Values without a mark were called inactive. Activity calls are given as the source filed them. Calls follow the shape of the dose curve; as a rule, active = well fitted inhibition curve with a large enough effect; inconclusive = small, poorly fitted or top-dose-only effect; inactive = flat fitted curve, though single readings scatter.

A short description of this experiment: P-glycoprotein substrates identified in KB-8-5-11 adenocarcinoma cell line, qHTS therapeutic library screen (AID 1346987). Also: nearly all actives have a fitted effect of over 65% in size. As to activity change, negative = cytotoxicity: series mostly up to about 44 µM. Put shortly:
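Human cervical adenocarcinoma KB-8-5-11 cells, selected in colchicine to over-express P-gp and assayed without it, were exposed for 72 h to titrated compounds. An ATP-based luminescent viability signal gave AC50.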
(In general: qHTS replaces the single test concentration by a dilution series.)
Potency is read from the fitted curve at half-maximal effect.

`Nc1nc(NC2CC2)cc(-c2cccc(Cl)c2Cl)n1`: the Potency is 6.51 µM (active). For `CC(C)(C)C1CCN(C(=O)n2ncc(C(O)(c3ccccc3)c3ccccc3)n2)CC1`, the Potency was 20.6 µM (active). Consider `N#Cc1cc(CN2CCC(Nc3ncnc4sc(Cl)cc34)CC2)ccc1F`, for which the Potency is 9.2 µM (active). For the compound `C[C@@H]1O[C@@H](O[C@H]2[C@@H](OC(=O)[C@]34CCC(C)(C)CC3C3=CCC5[C@@]6(C)C[C@H](O)[C@H](O[C@@H]7O[C@H](CO)[C@@H](O)[C@H](O)[C@H]7O[C@@H]7OC[C@@H](O)[C@H](O)[C@H]7O)[C@@](C)(C(=O)O)C6CC[C@@]5(C)[C@]3(C)CC4)OC[C@H](O)[C@@H]2O)[C@H](O)[C@H](O)[C@H]1O[C@@H]1OC[C@@H](O)[C@H](O)[C@H]1O` (stereo partly drawn), the outcome is “inactive [at 9.29 µM]”. With `CC1(C)Oc2ncnc(N)c2N=C1c1ccc(C23CCC(CC(=O)O)(CC2)CC3)cc1`, the Potency result is “inactive”. As for `CC(=O)O[C@@H]1C[C@@]23C[C@@]24CC[C@H](O[C@@H]2OC[C@H](O)[C@H](O)[C@H]2O)C(C)(C)[C@@H]4CC[C@H]3[C@]2(C)[C@@H](O)C34O[C@H](C[C@@H](C)[C@@H]3[C@@]12C)[C@@H](C(C)(C)O)O4`, the Potency entry was “inactive”.

Regarding `CC(=O)O[C@@H]1C[C@]2(C)[C@@]3(CCC4[C@@]5(C)CC[C@H](O[C@@H]6O[C@H](C(=O)O)[C@@H](O)[C@H](OC7OC(CO)C(O)C(O)[C@H]7O[C@@H]7O[C@@H](C)[C@H](O)[C@@H](O)[C@H]7O[C@@H]7OC[C@](O)(CO)[C@H]7O)[C@H]6OC6OC(CO)C(O)C(O)C6O)C(C)(C)C5CC[C@]42C)OC[C@@]12CCC(C)(C)CC23` (stereo partly drawn), the activity change, negative = cytotoxicity is -11.3% [at 9.29 µM]. For `O=P(O)(O)OC(Cn1cncn1)(Cn1cncn1)c1ccc(F)cc1F`, the Potency entry is “inactive”. The same measure, in the same setting: the result for `CCC(C)CC(=O)OC1C(=O)C(CO)=CC(O)C1C(C)C` (stereo not drawn) reads 7.31 µM (active); that for `Cc1csc(N(C(=O)CSc2ccc(-c3ccccc3)nn2)C2CC2)n1`, “inactive”; that for `C=C(C(=O)OC[C@H]1O[C@@H](OC(=O)/C=C/c2ccccc2)[C@H](O)[C@@H](O)[C@@H]1O)C(O)CO` (stereo partly drawn), “inactive”. Same read-out and setting: the result for `CCN1CCN(Cc2ccc(NC(=O)c3ccc(C)c(Oc4ncnc5[nH]c(C)cc45)c3)cc2C(F)(F)F)CC1` reads 20.6 µM (active). Same read-out and setting: the result for `CCC(CC)C(=O)OC12C(OC(=O)C(C)C)C(C)C3(O)C(C=C(CO)CC4(O)C(=O)C(C)=CC43)C1C2(C)C` (stereo not drawn) reads “inactive”; that for `Cc1ccc(N2CCN(CCC3NC(=O)c4ccccc43)CC2)cc1C` (stereo not drawn), “inactive”. For `O=S(=O)(NCc1cccc2ccccc12)c1cc(Cl)c(Oc2cccc(N3CCNCC3)c2)s1`, the Potency is 16.4 µM (active). The same measure, in the same setting: the result for `C[C@]12CC[C@@H]3c4ccc(O)c(O)c4CC[C@H]3[C@@H]1CCC2=O` reads “inactive”; that for `COc1ccccc1-c1ccc(-c2cn(C(=O)N3CCCCC3Cc3ccccc3)nn2)cc1` (stereo not drawn), “inactive”; that for `CC(C)c1cccc(C(C)C)c1NC(=O)Nc1ccc(Sc2ccc([N+](=O)[O-])cc2)cc1`, 5.8 µM (active).

Consider `Cc1sc2c(c1C)C(c1ccc(Cl)cc1)=N[C@H](CC(=O)NCCCCNC(=O)COc1cccc3c1C(=O)N([C@H]1CCC(=O)NC1=O)C3=O)c1nnc(C)n1-2`, for which the Potency entry is “inactive”.

For `C/C=C(\C)C(=O)O[C@H]1C[C@](C)(O)[C@H]2CC=C(C)[C@H]2[C@@H]2OC(=O)[C@H](C)[C@H]21`, the Potency entry was “inactive”.

In the case of `FC(F)(F)c1ccc(CNc2ccc(Cc3c[nH]c4ncc(Cl)cc34)cn2)cn1`, the Potency was 14.6 µM (active). With `NCCC(=O)[N-][C@@H](Cc1cnc[nH]1)C(=O)O.[Zn]`, the Potency entry is “inactive”. The same measure, in the same setting: the result for `COc1ccc(C2Oc3c(OC)cc(CCCO)cc3C2COC2OC(CO)C(O)C(O)C2O)cc1OC` (stereo not drawn) reads “inactive”; that for `C[C@@H]1CC[C@@]23CC[C@]4(C)[C@@](C=CC5[C@@]6(C)CC[C@H](O)C(C)(C)C6CC[C@]54C)(OC2=O)C3[C@H]1C` (stereo partly drawn), “inactive”; that for `Cc1[nH]c2ccccc2c1CCNCc1ccc(/C=C/C(=O)NO)cc1`, 0.366 µM (active). Same read-out and setting: the result for `C=C(C(=O)O)[C@@H]1CC=C(CCC(C)=O)[C@@H](C)CC1` reads “inactive”; that for `COc1ccc(-c2csc(NC(=O)[C@H]3CCCCN3S(=O)(=O)c3ccc(C)cc3)n2)cc1`, “inactive”. `C=CC(C)(C)c1[nH]c2ccccc2c1C[C@@H]1NC(=O)[C@H](C)NC1=O`: the Potency entry is “inactive”.

Turning to `C=C(C)[C@@H]1CC=C(COC(=O)NC(=O)c2ncn3c(=O)n(C)nnc23)CC1`, the Potency result is “inactive”. On to `C=C1CO[C@@]2(O[C@H]3CC4C5CC=C6C[C@@H](O)C[C@@H](O[C@@H]7OC[C@H](O)[C@H](O[C@@H]8OC[C@@H](O)[C@H](O)[C@H]8O)[C@H]7O[C@@H]7O[C@@H](C)[C@H](OC(C)=O)[C@@H](OC(C)=O)[C@H]7OC(C)=O)[C@]6(C)C5CC[C@]4(C)[C@@H]3[C@@H]2C)[C@@H](O)[C@H]1OC1OC(C)C(O)C(O)C1O` (stereo partly drawn), for which the outcome was “inactive [at 9.29 µM]”. For `O=C(c1ccccc1)c1c(O)cc(O)cc1O[C@@H]1O[C@H](CO)[C@@H](O)[C@H](O)[C@H]1O`, the Potency result was “inactive”.

As to `O=C(Nc1ccc2[nH]nc(-c3ccncc3)c2c1)[C@@H]1CCN(CC(=O)N2CCN(c3ccc(-c4ncccn4)cc3)CC2)C1`, the Potency entry is “inactive”.

For `C=CC1(C)CC(O)C(C(=C)C(=O)OC)C(O)C1C(=C)CO` (stereo not drawn), the Potency entry is “inactive”. On the same count and under the same terms, the result for `CN(C)CC1CCn2c(c(C3=C(c4cn(C)c5ccccc45)C(=O)NC3=O)c3ccccc32)C1` (stereo not drawn) reads 16.4 µM (active). Still for that read-out and setting: next, `CCCN(CCc1ccsc1)C1CCc2c(O)cccc2C1` (stereo not drawn): “inactive”; `CSCC[C@H](NC(=O)[C@H](Cc1ccc(OS(=O)(=O)O)cc1)NC(=O)[C@@H](N)CC(=O)O)C(=O)NCC(=O)N[C@@H](Cc1c[nH]c2ccccc12)C(=O)N[C@@H](CCSC)C(=O)N[C@@H](CC(=O)O)C(=O)N[C@@H](Cc1ccccc1)C(N)=O`: “inactive”; `COc1cc(N2CCC(N)CC2)ccc1Nc1ncc(Cl)c(-c2c[nH]c3ccccc23)n1`: 4.11 µM (active).

In the case of `COc1cc2nc(N3CCN(C(=O)COc4c(OC)cccc4C(C)C)CC3)nc(N)c2cc1OC`, the Potency entry is “inactive”.
